# Measured values as given in PubChem BioAssay (NCI).
# About 83,000 compounds went through this panel and 20% of them were active in at least one assay; those are over-represented in the sample as a whole.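 Each cell line was grown in a 96-well plate and treated with one concentration of compound for 48 hours. Values below 10 were considered active.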 A number with no mark means an inactive call. Activity calls are given as the source filed them.
# Tests used:
# Assay in all cases: NCI-60 one-dose screen, 48 h (100 = growth as untreated, 0 = no growth, -100 = all killed)
# NCI-H23 lung = details: 10 µM unless noted
# NCI-H226 lung = details: 10 µM unless noted
# NCI-H322M lung = details: 10 µM unless noted
# HOP-62 NSCLC = details: 10 µM unless noted
# NCI-H460 lung = details: 10 µM unless noted
# HOP-92 NSCLC = details: 10 µM
# A549/ATCC NSCLC = details: 10 µM unless noted
# 786-0 renal = details: 10 µM unless noted
# COLO 205 colon = details: 10 µM unless noted
# DU-145 prostate = details: 10 µM unless noted
# K-562 leukemia = details: 10 µM unless noted
# MALME-3M melanoma = details: 10 µM unless noted
# MDA-MB-231 breast = details: 10 µM unless noted
# RXF 393 renal = details: 10 µM unless noted
# SF-268 CNS = details: 10 µM unless noted
# SF-295 CNS = details: 10 µM unless noted
# SF-539 CNS = details: 10 µM unless noted
# UACC-257 melanoma = details: 10 µM unless noted
# NCI-H522 lung = details: 10 µM unless noted
# M14 melanoma = details: 10 µM unless noted
SMILES,growth (NCI-H23 lung),growth (NCI-H226 lung),growth (NCI-H322M lung),growth (HOP-62 NSCLC),growth (NCI-H460 lung),growth (HOP-92 NSCLC),growth (A549/ATCC NSCLC),growth (786-0 renal),growth (COLO 205 colon),growth (DU-145 prostate),growth (K-562 leukemia),growth (MALME-3M melanoma),growth (MDA-MB-231 breast),growth (RXF 393 renal),growth (SF-268 CNS),growth (SF-295 CNS),growth (SF-539 CNS),growth (UACC-257 melanoma),growth (NCI-H522 lung),growth (M14 melanoma)
Nc1nc(Nc2ccccc2SSc2ccccc2Nc2nc(N)nc(-c3cccc(Br)c3)n2)nc(-c2cccc(Br)c2)n1,31.6%,47.8%,94.8%,11.8%,31.8%,86%,1.19% (active),79.3%,116%,62.1%,58.8%,99.9%,57.3%,58%,36.9%,29.8%,95.2%,112%,–,–
CNC(=O)c1c(NC(=O)c2ccccc2C(F)(F)F)sc2c1CCC(=O)C2,13.9%,64.2%,105%,98.6%,57.4%,1.45% (active),70.9%,39.6%,16.2%,99.9%,12.9%,54%,26.5%,–,33.2%,82.2%,14.5%,72.4%,3.39% (active),–
CC1(C)CC[C@]2(C(=O)N3CCOCC3)CC[C@]3(C)C(=CC[C@@H]4[C@@]5(C)C/C(=C/c6ccccn6)C(=O)C(C)(C)[C@@H]5CC[C@]43C)[C@@H]2C1,60.2%,76.2%,103%,78.5%,54.9%,51.1%,54.5%,64.4%,74.2%,62.3%,34.5%,88.7%,55.2%,3.83% (active),59.6%,75.1%,94%,59.6%,–,77.9%
NS(=O)(=O)c1ccc(Nc2nc(N/N=C/CCc3ccccc3)nc(Nc3ccccc3)n2)cc1,104%,104%,108%,108%,104%,97.4%,106%,93.6%,105%,109%,96.7%,113%,97.5%,96%,107%,106%,98.3%,112%,–,–
NC(N)=Nc1ccc(Oc2cccc(NC(N)=Nc3ccc(Br)cc3)c2)cn1,61.1%,81.3%,65.1%,65.6%,46.7%,29%,53.5%,68.7%,16.5%,80.4%,52.4%,69.8%,76.8%,–,28.2%,44.4%,48.7%,77.9%,46.9%,–
Cc1cc(S(=O)(=O)N(C)C)cc(NCC(=O)NC(=O)NCC(C)C)c1C,94.5%,90.7%,100%,78.6%,109%,84.5%,88%,91.1%,109%,85.1%,97.1%,106%,85.6%,64.8%,81.5%,100%,97.1%,103%,–,–
CCCCCc1ccc(S(=O)(=O)Nc2cccc(-c3csc(NC(=O)CN4CCN(CCO)CC4)n3)c2)cc1,84.7%,92.3%,98.6%,92.9%,44.4%,59.5%,–,71.1%,59.2%,86.5%,19.6%,32.3%,76.7%,–,76.8%,77%,83.6%,85.4%,89.1%,–
O=C(Nc1ccc2c(ccn2Cc2ccccn2)c1)c1ccnnc1,94.6%,87.3%,98.5%,76.4%,104%,87.6%,91.4%,86%,110%,89.1%,99.6%,103%,71.1%,59.3%,81.9%,94.7%,97.7%,106%,–,–
CC(=O)Nc1cccc(Nc2nc(N[C@@H](C)c3ccccc3)c3ccccc3n2)c1,20.6%,6.42% (active),53.7%,33.9%,2.67% (active),13.1%,19.9%,3.67% (active),-12.3% (active),11.4%,-19% (active),47%,-22.1% (active),-48.3% (active),27.3%,8.33% (active),-44% (active),55.3%,–,-10.7% (active)
C=CC(=O)N1CC=C(c2cc3c(N[C@H](C)c4ccccc4)ncnc3[nH]2)CC1,78.4%,58.7%,27.2%,58.1%,101%,39%,60.4%,49.9%,92.1%,40.3%,84.2%,104%,47.8%,-27.6% (active),63.4%,79%,60.1%,102%,–,100%
COC[C@]12CCC(C)(C)C[C@H]1C1=CC[C@@H]3[C@@]4(C)CCCNC(C)(C)[C@@H]4CC[C@@]3(C)[C@]1(C)CC2,-83.9% (active),-61.5% (active),-50.5% (active),46.6%,-69% (active),-3.83% (active),10.1%,-83.1% (active),-59.6% (active),-39.8% (active),-43.7% (active),-68.5% (active),-53.3% (active),-93% (active),33.7%,-89% (active),-63.7% (active),-18.5% (active),–,-67.3% (active)
COc1ccccc1C(=O)Nc1cccc2c1C(=O)C(=O)C=C2,85.5%,99.9%,112%,94.8%,103%,113%,88.7%,92.2%,71.5%,93.6%,63.2%,95.4%,80.7%,62.4%,87%,98.8%,103%,106%,–,119%
Cc1nc2ncc(-c3ccc4ncnc(NCc5ccccc5)c4c3)cc2[nH]1,67.6%,64.6%,65.7%,38.9%,89.2%,17.4%,77.5%,48.3%,84.4%,27.4%,84.2%,63.4%,24.4%,-18.1% (active),37.6%,61.5%,60.6%,75.7%,–,81.4%
N/C(=N\C(N)=N\c1nc2ccccc2s1)c1ccc2ccccc2c1,53.2%,62.7%,96.8%,-28% (active),68.1%,88.6%,9.92% (active),87.9%,109%,69%,69.3%,91.3%,67.9%,91.8%,78.9%,74.6%,102%,109%,–,97.5%
CC1(C)[C@@H](O)CC[C@]2(C)[C@H]3CC[C@@H]4[C@H]5[C@H](C(=O)/C=C\c6ccc([N+](=O)[O-])cc6)CC[C@]5(O)CC[C@@]4(C)[C@]3(C)CC[C@@H]12,50.2%,-2.45% (active),90.8%,86.9%,51.8%,82.7%,61.8%,56.8%,106%,58%,27.3%,66.6%,46.2%,-7.82% (active),63.9%,79.5%,51.8%,70.3%,–,42.6%
NC(=O)c1cccc(-n2ccc3cc(NC(=O)Nc4ccc(N5CCOCC5)c(C(F)(F)F)c4)ccc32)n1,12.3%,-3.89% (active),15.8%,1.56% (active),0.481% (active),-16.5% (active),10.5%,-41.8% (active),-48.3% (active),13.2%,-22.9% (active),12.3%,16%,-46.4% (active),3.3% (active),-45.7% (active),-20.5% (active),35.7%,–,16.7%
